HT1080 IDH1KD tx – kills HT-1080 cells with IDH1 knockdown | hit rate 2% among 360,000 | AID 686971 | HT-1080 IDH1 knockdown viability, ATP luminescence, 48 h | Potency, µM (highest dose often 46.1 µM), for the others: top-dose activity, negative = toxicity, hits mostly cytotoxic;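 further: potency means the concentration at half of the fitted maximal effect; 0% = DMSO wells and -100% = cell-free medium wells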
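% activity derives from luminescence (CellTiter-Glo), normalised to DMSO and no-cell wells. HT-1080-IDH1KD cells, 750/well, had 48 h compound exposure at 37 °C.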
DT40 TDP1 no CPT – qHTS for Inhibitors of human tyrosyl-DNA phosphodiesterase 1 (TDP1): qHTS in cells in absence of CPT | hit rate 15% among 420,000 | DT40 Tdp1-/- hTDP1 cells, no CPT, ATP luminescence, 48 h | Potency, µM (top dose mostly 46.2 µM), without a hit: top-dose activity change, negative = growth inhibition, actives largely listed as inhibitors; further: potency means the concentration at half of the fitted maximal effect; nearly all actives have a fitted effect of over 55% in size
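Stably hTDP1-transfected Tdp1-null chicken DT40 cells were treated with library compounds minus camptothecin and grown for at least 48 hr at 37 °C, after which cellular ATP was quantified by luminescence.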
HT1080-NT tox – kills 2HG-producing HT-1080-NT fibrosarcoma cells | AID 686970 | HT-1080-NT fibrosarcoma viability, CellTiter-Glo ATP luminescence, 48 h | Potency, µM (highest dose often 46.1 µM), for the others: at the highest dose activity, negative = less viability, actives largely listed as cytotoxic | hit rate 1.6% among 360,000;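 further: NT is the 2HG producing partner of a matched IDH1 knockdown line; potency means the concentration at half of the fitted maximal effect; 0% = DMSO-treated cells and -100% = media-only wells without cells; nearly all actives have a fitted effect of over 55% in size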
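Viability of the 2HG-overproducing fibrosarcoma line after 48 hours of compound exposure at 37 degrees C was determined by luminescence with CellTiter-Glo, and concentration-effect curves were then fitted and categorized.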
IL1B secr inh – blocks inflammasome-driven IL-1 beta release; THP-1 LPS/ATP IL-1B secretion, AlphaLISA, 16 h; active compounds read low; activity change, % at 57.5 µM; hit rate 4.7% among 360,000; AID 743279; in the data active means activity change below about -50%; inconclusive means mostly about -30% to -49%
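THP-1 cells pretreated 1 hr with compounds (up to 57.5 uM final), then stimulated with LPS (250 ng/mL final) plus ATP (1.25 mM final); secreted IL-1B measured by AlphaLISA after 16 hr, decreased signal indicating inhibition.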
TDP1 cell CPT – growth inhibition of DT40 Tdp1-/-;hTDP1 cells with camptothecin (screen for TDP1 inhibitors); chicken DT40 Tdp1-/-;hTDP1 cells + 20 nM CPT, ATP luminescence, 48 h; Potency, µM (titrated, usually from 46.2 µM), for inactives: top-dose activity change, negative = growth inhibition, actives largely listed as inhibitors; hit rate 12% among 420,000; AID 686979; further: potency means the concentration at half of the fitted maximal effect; nearly all actives have a fitted effect of over 55% in size
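Chicken DT40 Tdp1-/- cells complemented with human TDP1, 400 cells/well, exposed to compounds plus 20 nM camptothecin for at least 48 h at 37 C; viability read as ATP content by CellTiter-Glo luminescence.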
ALOX12 inh – inhibitors of human 12S-lipoxygenase ALOX12; purified 12hLO, xylenol orange hydroperoxide absorbance; P18054; hit rate 1.1% among 580,000; AID 1671190; Potency, µM (top dose mostly 108 µM), for the others: top-dose activity change, negative = inhibition, usual class: inhibitors; further: potency means the concentration at half of the fitted maximal effect
Target sequence (P18054 whole entry, looked up): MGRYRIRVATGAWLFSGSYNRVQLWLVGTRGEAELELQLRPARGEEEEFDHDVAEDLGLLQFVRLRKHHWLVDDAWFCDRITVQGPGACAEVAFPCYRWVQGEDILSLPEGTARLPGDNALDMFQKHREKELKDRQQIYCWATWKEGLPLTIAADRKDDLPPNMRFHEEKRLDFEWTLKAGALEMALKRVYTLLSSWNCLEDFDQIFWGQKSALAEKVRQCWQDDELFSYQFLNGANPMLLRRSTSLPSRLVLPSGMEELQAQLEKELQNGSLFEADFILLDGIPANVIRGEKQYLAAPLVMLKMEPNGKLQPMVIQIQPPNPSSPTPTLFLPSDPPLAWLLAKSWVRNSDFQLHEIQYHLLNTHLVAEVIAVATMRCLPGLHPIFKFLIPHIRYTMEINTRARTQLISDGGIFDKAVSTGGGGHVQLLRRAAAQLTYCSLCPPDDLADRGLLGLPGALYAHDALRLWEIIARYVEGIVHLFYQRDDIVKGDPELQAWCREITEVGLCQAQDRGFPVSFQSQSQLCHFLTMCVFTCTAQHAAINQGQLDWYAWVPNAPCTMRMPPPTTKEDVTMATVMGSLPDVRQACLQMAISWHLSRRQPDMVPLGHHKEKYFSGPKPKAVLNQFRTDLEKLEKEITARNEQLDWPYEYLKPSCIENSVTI
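Purified human 12hLO (150 nM final) in 25 mM Hepes, 0.01% Triton X-100, pH 7.0 was preincubated 15 min at room temperature with compound. Then 40 uM arachidonic acid was added, 30 min. Hydroperoxide was read by Fe-XO absorbance ratio 573/405 nm.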
* hit, by the source's call; u = inconclusive; x = not tested or not shown; [ ] = dose if it differs, or a comment. The sample as a whole holds a higher share of hits than the screen did. Unless noted, the call rests on the fitted dose curve; in most records, active means well fitted curve in the direction sought with a large enough effect; inconclusive means small, poorly fitted or top-dose-only effect, or another doubt; inactive means no such curve, though single readings can be large; an effect the other way counts as inactive or inconclusive. Unless noted, on the % scale 0 is the no-effect control and ±100 the full control effect.

SMILES	HT1080 IDH1KD tx	DT40 TDP1 no CPT	HT1080-NT tox	IL1B secr inh	TDP1 cell CPT	ALOX12 inh
CC(C)(C)c1ccc(S(=O)(=O)NCCc2ccncc2)cc1	-3%	16µM*	1%	-29	u	-24%
COc1ccc(-c2csc3nc(C(C)(C)C)oc(=O)c23)cc1OC	-2%	u	1%	15	-26%	-10%
COc1ccc(CN(C(C)=O)c2ccccc2C(=O)O)cc1	17%	26%	10%	0	0%	8%
Cc1ccc(S(=O)(=O)Nc2cc(-c3nn(C)c(=O)c4ccccc34)ccc2N2CCOCC2)cc1	10µM*	u	u	18	u	15%
CN(C)S(=O)(=O)c1cccc(N=C2NN=C(c3ccccc3)CS2)c1	u	7.3µM*	u	-57*	18µM*	-12%
CCOC(=O)c1c(NC(=O)/C=C/c2ccc(OCC)cc2)sc(C)c1C	x	x	x	x	x	-4%
Cc1cc(-c2cccc(OC(C)C)c2)cnc1-n1cnnc1	x	x	x	x	x	33%
Clc1ccc(-c2csc(NC3CC3)n2)cc1Cl	x	x	x	x	x	10µM*
C=CCOc1ccccc1C(=O)/C=C1/C(=O)Nc2ccccc21	u	2.9µM*	u	u	5.8µM*	-12%
Cc1c(C)n(CC(O)CN(CCO)CCO)c2ccccc12 (configuration not stated)	-1%	-2%	-2%	-8	-28%	u
Fc1ccc(-c2nnc(CN3CCN(c4ncc(C(F)(F)F)cc4Cl)CC3)o2)cc1	u	15µM*	-20%	-17	13µM*	0%
c1ccc2c(N=NN3CCCCC3)ccnc2c1	x	u	x	x	-129%	x
O=C(N/N=C\c1ccc(CNS(=O)(=O)c2ccc(Cl)cc2)o1)C(=O)Nc1ccc(Oc2ccccc2)cc1	-1%	6.5µM*	2%	4	2.9µM*	-12%
S=C(NCCc1ccccc1)N1CCn2cccc2C1c1cccnc1 (configuration not stated)	0%	u	-19%	-66*	u	25%
CCc1nc2c(OCC(N)=O)cccn2c1N(C)C(=O)c1cccs1	8%	-5%	u	42	-6%	-39%
COc1ccc(C(=O)c2c(-c3ccc(OC)cc3)oc3ccc(-c4cc(OC)c(OC)c(OC)c4)cc23)cc1	4%	9.2µM*	8%	-11	7.3µM*	u
COc1cccc(-c2nc(-c3cc4cccc(C)c4nc3OC)no2)c1	x	x	x	x	x	-4%
CC1(C)CNC(=O)c2nc(CCN3CCCc4ccccc43)[nH]c2C1	x	x	x	x	x	320%
CSc1nc(NCCOCCO)c2sc3nc(-c4ccco4)c4c(c3c2n1)CCC4	-4%[9.24 µM]	16µM*	u	-14	18µM*	u
O=C(NCC(=O)N1CCN(c2ccccn2)CC1)c1cc2ccccc2[nH]1	x	x	x	x	x	-24%
O=C(CCCN1C(=O)/C(=C/c2ccccc2OC(F)F)SC1=S)Nc1cccnc1	-23%	13µM*	-1%	-85*	26µM*	-22%
Cc1ccc2[nH]c3c(c2c1)CN(C(=O)CN1CCSCC1)CC3	x	x	x	x	x	142%
CCN(CC(=O)Nc1cc(Cl)ccc1C)C(=O)C1CCCCC1	14%	-1%	3%	11	4%	-9%

Screens as filed in PubChem BioAssay.
